Bioassay records from PubChem BioAssay.
Rows were chosen to be rich in hits. Some 28% of all compounds tested hit in one or more screens of this group.
CYP2C9 act: CYP2C9 (human) activation; P11712; recombinant CYP2C9, luciferin-H conversion, luminescence; stronger effect = higher value; factor 1 = untreated enzyme, 0 = blocked; activation factor at 5 µM; 1.4% of 96,000 active; AID 1024;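 active = activation factor of 2 or more for CYP2C9 at a 5 µM dose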;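 note: 0 = sulfaphenazole-blocked wells and 1 = vehicle-only wells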
CD11b adhes inh: CD11b/CD18-fibrinogen binding inhibition. AID 1497. K562 CD11b/CD18 adhesion to fibrinogen, ATPlite luminescence; Mn2+ added to activate the integrin. inhibition, % at 10 µM. P05107+P11215. 0.54% of 93,000 active;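 active = primary inhibition of 50% or more at 10 µM, then 40% or more on retest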
CYP2C9 inhib: inhibitors of human CYP2C9; P11712; inhibition, % at 5 µM; CYP2C9 Supersomes, luciferin-H conversion, luminescence; AID 777; 20% of 96,000 active;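 active = blocking of liver enzyme CYP2C9 beyond about 50% at 5 µM, limit read from the data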
CYP2C19 inh: blocks human cytochrome P450 2C19; P33261; CYP2C19 Supersomes, luciferin-H EGE luminescence, 30 min; inhibition, % at 5 µM; 21% of 96,000 active; AID 778;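 active = CYP2C19 inhibition above a set limit at 5 µM in the primary screen, cut at about 50% in these data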;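 note: plate controls were negative control wells for no effect and 2.5 mM tranylcypromine positive control for full effect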
Target sequence (P33261 whole entry, looked up): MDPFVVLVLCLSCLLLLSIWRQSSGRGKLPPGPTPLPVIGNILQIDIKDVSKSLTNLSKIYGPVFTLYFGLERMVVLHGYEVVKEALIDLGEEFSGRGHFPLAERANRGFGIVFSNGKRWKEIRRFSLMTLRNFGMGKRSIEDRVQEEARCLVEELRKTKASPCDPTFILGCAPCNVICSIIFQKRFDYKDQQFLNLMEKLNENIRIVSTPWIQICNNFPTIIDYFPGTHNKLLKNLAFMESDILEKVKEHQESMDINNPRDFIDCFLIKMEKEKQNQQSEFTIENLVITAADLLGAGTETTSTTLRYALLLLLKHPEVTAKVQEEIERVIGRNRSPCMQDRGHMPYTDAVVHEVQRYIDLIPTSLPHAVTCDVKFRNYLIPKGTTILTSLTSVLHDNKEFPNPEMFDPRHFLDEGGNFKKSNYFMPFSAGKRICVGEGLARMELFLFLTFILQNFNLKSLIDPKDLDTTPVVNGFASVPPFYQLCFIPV
CYP2C19 act: cytochrome P450 2C19 (human) activation | P33261 | recombinant CYP2C19, luciferin-H EGE luminescence; stronger effect = higher value; 0 = fully inhibited enzyme, 1 = untreated enzyme | activation factor at 5 µM | 96,000 tested, under 10 active | AID 1025;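 active = activation factor of at least 2 at 5 µM in the primary screen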;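 note: 0 = wells with 2.5 mM tranylcypromine and 1 = vehicle-only wells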
Mac1 fbg enh: enhancers of human CD11b/CD18 binding to fibrinogen | P05107+P11215 | K562 CD11b/CD18 adhesion to fibrinogen, ATPlite luminescence | activation, % at 10 µM | 0.07% of 93,000 active | AID 1499;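 active = 10 µM primary screen giving 50% or more activity, confirmed by 40% or more on retest at that dose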
Active calls of the source: *; x = no result given.

SMILES	CYP2C9 act	CD11b adhes inh	CYP2C9 inhib	CYP2C19 inh	CYP2C19 act	Mac1 fbg enh
Cc1ccc(-c2csc(/C(C#N)=C(\O)CN3CCN(C(=O)c4ccco4)CC3)n2)cc1	0.5	3.7	47.7	0.7	1	4.7
O=C(CSc1ncc(-c2ccccc2)n1CC1CCCO1)N1CCCCC1 (stereo unspecified)	0.9	21.5	8.8	58.1*	0.4	5.9
Cc1ccc(-n2ncc3c(=O)n(CC(=O)Nc4cccc(Cl)c4)cnc32)cc1C	0.9	11.6	11.5	3.1	1	-2.0
CC(C)C(NC(=O)OCc1ccccc1)C(=O)OCC(=O)NCc1ccco1 (stereo unspecified)	1	-19.8	0.6	26.1	0.7	-0.5
Cc1ccccc1C(=O)O/N=C/c1c(N2CCOCC2)n(C)c2ccccc12	0.1	-3.5	88.3*	30.4	0.7	4.8
COc1cccc(C(=O)Nc2nnc(-c3cccs3)s2)c1	0.3	6.3	70.4*	30.0	0.7	-5.2
CCOC(=O)C1CCCCN1Cc1ccccc1C(F)(F)F (stereo unspecified)	0.5	5.2	52.5*	95.2*	0	-1.2
O=C(NCc1ccc(Cl)cc1)C1C2C=CC3(CN(Cc4cccnc4)C(=O)C13)O2 (stereo unspecified)	0.5	-7.5	53.2*	29.5	0.7	-1.2
COCC(C)n1c(C)cc(C(=O)COC(=O)c2c(NC(C)=O)sc(C)c2C)c1C (stereo unspecified)	0.9	22.2	13.1	1.8	1	3.4
C#CCOC(=O)c1ccc(-n2cncn2)nc1	0.7	26.4	33.0	81.8*	0.2	-1.2
Cc1cc(S(=O)(=O)NCCCN2CCOCC2)ccc1F	1.1	x	-7.4	28.9	0.7	x
CCC1CCCCN1C(=O)Cn1c(=O)n(CCC(=O)NCc2ccco2)c(=O)c2sccc21 (stereo unspecified)	0.5	-10.5	45.4	4.7	1	0.3
COC(=O)c1sc(NC(=O)COc2ccccc2)nc1C	0.1	-6.7	94.4*	70.7*	0.3	-1.4
CCOC(=O)c1sc(NC(=O)c2cc3c(C)nn(-c4ccccc4)c3s2)nc1C	1	-5.1	4.2	-3.5	1	-4.7
CC(C)N(Cc1nc(-c2ccc(Cl)cc2)no1)C(=O)c1cccs1	0.1	42.4	89.1*	78.1*	0.2	-0.4
O=C(c1ccccc1)c1ccc(CN2C(=O)c3ccccc3C2=O)o1	0.2	3.5	85.0*	90.8*	0.1	1.4
C=C(C)CSc1nnc([C@@H]2CCCN2C(=O)OC(C)(C)C)o1	1	-19.2	-1.3	46.9	0.5	-1.8
Cc1cnnn1-c1ccc(C(=O)CCl)cc1	1.1	x	-13.6	-25.9	1.3	x
O=C(Nc1ccccc1)N(CCN1CCOCC1)Cc1ccccc1F	0.1	-23.4	88.8*	55.5*	0.4	13.6
CCCCn1c(=N)n(CC(O)COc2cccc(C)c2)c2ccccc21 (stereo unspecified)	1	-1.9	0.7	20.1	0.8	1.3
CCN(CC)CC(=O)c1c[nH]c2ccccc12	1.1	-8.9	-5.9	-4.9	1	-0.9
Cc1ccccc1NC(=O)Cc1nc(CSc2nnc(C3CCCCC3)n2N)cs1	0.2	0.0	84.3*	54.6*	0.5	-2.5
COc1ccccc1-n1nnnc1SCC(=O)NC1CCCC1	2.3*	-2.8	-126.1	10.8	0.9	-3.7
CCc1ccc(NC(=O)CN2CCc3ccccc3C2)cc1	0.1	-2.3	89.8*	92.3*	0.1	-1.5
COc1ccc(OCCOC(=O)c2ccc(-n3cnnn3)cc2)cc1	0.3	-27.6	73.1*	31.8	0.7	-3.1
COCCn1c(C)cc(C(=O)COC(=O)c2c(C)nn(Cc3ccccc3)c2C)c1C	0.9	-0.8	13.8	61.0*	0.4	-0.7
CCCCn1nnnc1SCC(=O)NCc1ccco1	0.8	-4.0	23.7	19.4	0.8	0.0
CCOC(=O)CSc1nnc(CNC(=O)c2ccc(OC)cc2OC)n1-c1ccc(OC)cc1	0.8	-7.5	21.5	13.6	0.9	1.0
NC(=O)C1(N2CCCCC2)CCN(C(=O)NC23CC4CC(CC(C4)C2)C3)CC1	0.4	-2.8	56.1*	14.2	0.9	-4.9
O=C(CCS(=O)(=O)c1cccs1)N1CCCC1	0.9	x	14.2	-4.5	1	x
